The record followed here is PubChem BioAssay.

Active and inactive are the calls of the source.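 The calls were made as follows, unless noted: active = inhibition above 20% together with a positive visual image hit; inconclusive = visual image hit but inhibition not above 20%; inactive = no visual image hit.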

The nature of assay [1]: inhibitors of TNFa-induced NFkB p65 translocation, primary screen, imaging, HUVEC, MLSMR starter and 10KST1 sets (AID 438).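 Also: compound added about 3h40 before a 20 min TNFalpha stimulation.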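 As to inhibition: signal is the nuclear over cytoplasmic p65 intensity ratio per well.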 The following applies: HUVEC TNFa-induced p65 nuclear translocation; cell count: measured here: nuclei count (cytotoxicity indicator), at 2.08 µM; inhibition: at 2 µM, stronger effect = higher value, 0% TNFa-plus-vehicle, 100% no-TNFa wells.
A short description of assay [2]: inhibitors of mutant huntingtin aggregation, primary screen, imaging, exon1htt(103Q)mCFP cells, high-content imaging (AID 483;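 active = visual image review flags a hit and inhibition of aggregation exceeds 20%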;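 also: compound exposure lasted 3 days before fixation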;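 as to nuclei count: percent of the per-plate median nuclei count of sample wells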). The following applies: exon1htt(103Q)mCFP cell line, aggregate imaging, at 2 µM; inhibition of aggregation: stronger effect = higher value; nuclei count: measured here: cell count, toxicity.
The nature of assay [3]: inhibitors of E-selectin induction by TNFa, primary screen, imaging, HUVEC, immunofluorescence, MLSMR starter and 10KST1 sets (AID 487;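 active = visually confirmed hit in the image check and inhibition above 20%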;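 as to inhibition: signal is fraction of cell area covered by stained E-selectin grains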;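 as to nuclei count: 100% = median nuclei count of all wells on the same plate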). The following applies: HUVEC TNFalpha-induced E-selectin immunofluorescence imaging, at 2 µM; inhibition: stronger effect = higher value; nuclei count: measured here: cell number, toxicity.
For assay [4], the target named is Voltage-gated potassium channel subunit beta-2 (Rattus norvegicus) (UniProt P62483). The experiment in a line: KvBeta enzyme negative modulators, primary screen, biochemical, NADPH fluorescence (AID 622;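 active = fluorescence slope higher than the sample average by over 3 SD, cut at about -0.22 in these data, passing the limit was not always enough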;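 also: slope of raw intensity against log time taken from 70 to 1610 s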). Conditions: recombinant KvBeta, 4-cyanobenzaldehyde reduction, at 10 µM, stronger effect = higher value.
The target is the same in assay [5]. Description: KvBeta positive modulators, primary screen, biochemical, NADPH fluorescence (AID 623;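 active = NADPH fluorescence slope more negative than the mean of all samples by about 3 SD, 99.7% confidence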;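 also: fluorescence intensity change per second fitted from 20 to 320 s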). Conditions: Recombinant KvBeta, NADPH fluorescence decrease slope, 10 min; at 10 µM; stronger effect = lower value.
Assay [6] has as its target Alpha-2C adrenergic receptor (Homo sapiens) (UniProt P18825). Description: modulators of alpha2C/GIRK thallium flux, primary screen, cell-based, HEK293 alpha2C/GIRK1/2 (AID 624;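 active = fluorescence slope after compound addition differing from the mean of all screened samples at 99.7% confidence, in either direction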;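 also: slope of fluorescence ratio to pre-addition baseline per second over 15 to 24 s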). The following applies: thallium flux BTC fluorescence, at 10 µM, actives lie on both sides.
Assay [7] is described as follows: inhibitors of Sendai virus-induced IRF3 signaling, primary screen, TLR/RLR signaling modifier project, cell-based, Sendai virus stimulus, luciferase, 10K MLSCN set (AID 602276;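 active = inhibition at or above 50% at 10 µM; inactive = inhibition below 50%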;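 also: firefly luciferase from ISG56 promoter only with Renilla not read in this screen; 0% = Sendai virus plus DMSO and 100% = medium plus DMSO without virus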). The following applies: HEK293 RL24 IRF3 luciferase reporter, at 10 µM, stronger effect = higher value.
The nature of assay [8]: inhibitors of poly I:C-induced TLR3 signaling, primary screen, cell-based, poly I:C stimulus, luciferase, 10K MLSCN set (AID 602277;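 active = inhibition of the reporter signal at or above 50%; inactive = inhibition below 50%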). The following applies: HEK293-TLR3 RL24 IRF3 luciferase reporter, at 10 µM, stronger effect = higher value.

Sequence of Alpha-2C adrenergic receptor (Homo sapiens) (P18825 whole entry, looked up): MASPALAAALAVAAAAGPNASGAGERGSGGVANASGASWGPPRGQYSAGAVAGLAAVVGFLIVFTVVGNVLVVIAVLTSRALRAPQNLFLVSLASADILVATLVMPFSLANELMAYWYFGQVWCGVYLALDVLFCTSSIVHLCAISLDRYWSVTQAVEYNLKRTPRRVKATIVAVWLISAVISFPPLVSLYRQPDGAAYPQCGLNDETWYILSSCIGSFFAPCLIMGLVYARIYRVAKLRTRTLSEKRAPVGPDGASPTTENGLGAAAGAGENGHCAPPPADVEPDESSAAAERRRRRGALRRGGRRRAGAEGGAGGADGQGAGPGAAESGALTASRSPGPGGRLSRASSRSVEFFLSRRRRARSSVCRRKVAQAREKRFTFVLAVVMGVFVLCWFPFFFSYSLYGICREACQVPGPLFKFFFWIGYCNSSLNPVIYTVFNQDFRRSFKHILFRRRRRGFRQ
Sequence of Voltage-gated potassium channel subunit beta-2 (Rattus norvegicus) (P62483 whole entry, looked up): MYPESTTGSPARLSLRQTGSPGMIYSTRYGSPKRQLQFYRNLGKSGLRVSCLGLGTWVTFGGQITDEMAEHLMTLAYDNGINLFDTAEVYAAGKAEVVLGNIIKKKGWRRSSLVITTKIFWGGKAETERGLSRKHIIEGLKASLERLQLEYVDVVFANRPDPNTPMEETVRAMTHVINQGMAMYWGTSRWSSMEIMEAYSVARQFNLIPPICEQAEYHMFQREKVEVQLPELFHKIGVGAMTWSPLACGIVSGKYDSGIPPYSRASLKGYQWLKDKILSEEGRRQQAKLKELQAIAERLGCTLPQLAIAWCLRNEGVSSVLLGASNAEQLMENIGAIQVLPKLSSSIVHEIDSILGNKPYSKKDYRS

Regarding `CC1CCN(C(=O)CN2C(=O)C(C)(C)Oc3ccc(C(=O)NC4CCCC4)cc32)CC1`, the cell count in assay [1] was determined as 458. In addition, the inhibition is 0.3% (inactive) in assay [1], -83.6% (inactive) in assay [3], -6.8% (inactive) in assay [7] and 14.6% (inactive) in assay [8]. Also, in assay [2], the inhibition of aggregation was -4.6% (inactive). The nuclei count in assay [2] was 84.4%; in assay [3], 117%. In addition, the fluorescence slope in assay [4] was -0.503 (inactive). In assay [5], the NADPH fluorescence slope was -1.2e-05 (inactive). In addition, the slope in assay [6] was 0.00666 (inactive).

`O=S(=O)(Nc1ccccn1)c1ccc(Oc2ccccc2)cc1`: the cell count in assay [1] is 248. Also, the inhibition is -6.3% (inactive) in assay [1], -2.9% (inactive) in assay [3], 16.9% (inactive) in assay [7] and 20.6% (inactive) in assay [8]. In addition, the inhibition of aggregation in assay [2] is 0.4% (inactive). Moreover, the values for the nuclei count in assay [2] and in assay [3] were 59.1% and 93.8%, respectively. Moreover, the fluorescence slope in assay [4] was -0.598 (inactive). The NADPH fluorescence slope in assay [5] is -1.6e-05 (inactive). The slope in assay [6] is 0.0052 (inactive).

As to `COc1ccc(OCC(=O)Nc2cccc3ncccc23)cc1`, the cell count in assay [1] worked out at 629. Also, the inhibition was -16.2% (inactive) in assay [1], 23.2% (inactive) in assay [3], 1.02% (inactive) in assay [7] and -8.12% (inactive) in assay [8]. In addition, the inhibition of aggregation in assay [2] is 31.6% (inactive). Further, the results for the nuclei count in assay [2] and in assay [3] were 84.8% and 95.6%, respectively. Moreover, in assay [4], the fluorescence slope is -0.622 (inactive). In assay [5], the NADPH fluorescence slope is -5.4e-05 (inactive). Besides, in assay [6], the slope is 0.00436 (inactive).

Take `O=C(NCC(c1cccnc1)N1CCN(c2ccccc2)CC1)c1ccc2c(c1)OCO2` (centres undefined): the cell count in assay [1] was found to be 362. The inhibition in assay [1] is -1.8% (inactive); in assay [3] it was 29.6% (inactive); in assay [7] it was 8.91% (inactive); in assay [8] it was 16.3% (inactive). Besides, in assay [2], the inhibition of aggregation is 25.6% (inactive). Besides, the nuclei count in assay [2] turned out to be 87.1%; in assay [3], 83.3%. For the same molecule, the fluorescence slope in assay [4] is -0.619 (inactive). Besides, the NADPH fluorescence slope in assay [5] was -1.3e-05 (inactive). Besides, in assay [6], the slope was 0.00563 (inactive).

For the molecule `CCCCCC1CC(CC(=O)O)C(=O)O1` (centres undefined), in assay [1], the cell count is 230. In addition, the inhibition was -25.6% (inactive) in assay [1], -70.3% (inactive) in assay [3], 7.61% (inactive) in assay [7] and 23.6% (inactive) in assay [8]. In assay [2], the inhibition of aggregation is 20.9% (inactive). The nuclei count is 80.6% in assay [2] and 126% in assay [3]. Also, in assay [4], the fluorescence slope is -0.4 (inactive). For the same molecule, in assay [5], the NADPH fluorescence slope is -5.4e-05 (inactive). Besides, the slope in assay [6] is 0.00366 (inactive).

Regarding `CN(C)c1oc(-c2ccccc2F)nc1C#N`, the cell count in assay [1] amounted to 576. For the same molecule, the inhibition was 5.5% (inactive) in assay [1], -56.7% (inactive) in assay [3], -3.37% (inactive) in assay [7] and -12.5% (inactive) in assay [8]. For the same molecule, in assay [2], the inhibition of aggregation is 10.1% (inactive). Further, the nuclei count worked out at 104% in assay [2] and 111% in assay [3]. Moreover, the fluorescence slope in assay [4] is -0.355 (inactive). In addition, the NADPH fluorescence slope in assay [5] was -1.3e-05 (inactive). Besides, in assay [6], the slope was 0.00727 (inactive).

Regarding `O=S(=O)(c1cccs1)N1CCN(Cc2nc3ccccc3s2)CC1`, the cell count in assay [1] came out at 283. The inhibition is 3.3% (inactive) in assay [1], 1% (inactive) in assay [3], -3.64% (inactive) in assay [7] and -4.76% (inactive) in assay [8]. The inhibition of aggregation in assay [2] was -5.8% (inactive). For the same molecule, the values for the nuclei count in assay [2] and in assay [3] were 99.8% and 90.9%, respectively. In addition, in assay [4], the fluorescence slope was -0.556 (inactive). The NADPH fluorescence slope in assay [5] was 3e-05 (inactive). In addition, the slope in assay [6] was 0.00461 (inactive).

As for `CC(=O)Nc1ccc(S(=O)(=O)NCc2cn3c(C)csc3n2)cc1`, the cell count in assay [1] was 531. The inhibition in assay [1] is -7.6% (inactive); in assay [3] it was -29.8% (inactive); in assay [7] it was 1.88% (inactive); in assay [8], 8.5% (inactive). Also, the inhibition of aggregation in assay [2] was -8.4% (inactive). For the same molecule, the results for the nuclei count in assay [2] and in assay [3] were 104% and 84.3%, respectively. Also, in assay [4], the fluorescence slope is -0.588 (inactive). Besides, in assay [5], the NADPH fluorescence slope was -3.6e-05 (inactive). For the same molecule, the slope in assay [6] was 0.00529 (inactive).

On to `Cc1ccc(Cn2c(SCCN3CCCCC3)nc3c2c(=O)[nH]c(=O)n3C)cc1`, for which the cell count in assay [1] came out at 575. For the same molecule, the inhibition in assay [1] was -6.4% (inactive); in assay [3], 29.9% (inactive); in assay [7] it was 3.78% (inactive); in assay [8] it was 32.9% (inactive). Moreover, the inhibition of aggregation in assay [2] was 5.6% (inactive). The nuclei count in assay [2] came out at 71.5%; in assay [3], 100%. In addition, the fluorescence slope in assay [4] is -0.577 (inactive). The NADPH fluorescence slope in assay [5] is -2.5e-05 (inactive). In assay [6], the slope is 0.00647 (inactive).

For `Cc1ccsc1C(C(=O)NC1CCCCC1)N(C(=O)Cc1cccs1)C1CC1` (centres undefined), the cell count in assay [1] worked out at 500. Further, the inhibition in assay [1] is 0% (inactive); in assay [3] it was -62.9% (inactive); in assay [7], 15.2% (inactive); in assay [8], 36% (inactive). The inhibition of aggregation in assay [2] was 16.1% (inactive). Besides, the nuclei count was 86.8% in assay [2] and 94.1% in assay [3]. In assay [4], the fluorescence slope is -0.35 (inactive). Further, the NADPH fluorescence slope in assay [5] is -4.8e-05 (inactive). Further, the slope in assay [6] was 0.00468 (inactive).

In the case of `CCC(C)(C)n1nnnc1C(c1ccncc1)N1CCN(c2cccc(OC)c2)CC1` (centres undefined), in assay [1], the cell count stood at 410. The inhibition in assay [1] was 1% (inactive); in assay [3], -31.9% (inactive); in assay [7], 23.4% (inactive); in assay [8], 28.6% (inactive). The inhibition of aggregation in assay [2] was -2.6% (inactive). In addition, the values for the nuclei count in assay [2] and in assay [3] were 95.6% and 98.8%, respectively. Moreover, the fluorescence slope in assay [4] was -0.629 (inactive). In addition, the NADPH fluorescence slope in assay [5] is -2e-05 (inactive). In addition, in assay [6], the slope is 0.00376 (inactive).

`Cc1cccc(-n2c(=O)cc(N3CCN(c4ccc(F)cc4)CC3)[nH]c2=O)c1`: in assay [1], the cell count is 605. Besides, the inhibition in assay [1] was 0% (inactive); in assay [3], 15.8% (inactive); in assay [7], -5.09% (inactive); in assay [8], -5.41% (inactive). Further, the inhibition of aggregation in assay [2] was 15.8% (inactive). Also, the nuclei count in assay [2] was found to be 50.1%; in assay [3], 83.6%. For the same molecule, in assay [4], the fluorescence slope was -0.448 (inactive). Besides, the NADPH fluorescence slope in assay [5] was -2.5e-05 (inactive). Moreover, the slope in assay [6] was 0.00544 (inactive).

As to `CCOc1ccc(N(C(C)=O)C2C=CS(=O)(=O)C2)cc1` (centres undefined), in assay [1], the cell count worked out at 610. In addition, the inhibition in assay [1] was -0.2% (inactive); in assay [3], -4% (inactive); in assay [7] it was 3.45% (inactive); in assay [8], 19.5% (inactive). Moreover, the inhibition of aggregation in assay [2] is -4.3% (inactive). The nuclei count in assay [2] stood at 104%; in assay [3] it was 139%. In addition, in assay [4], the fluorescence slope is -0.496 (inactive). In addition, the NADPH fluorescence slope in assay [5] was -1.8e-05 (inactive). In addition, the slope in assay [6] is 0.00613 (inactive).

As for `O=C(NC1CCCc2ccccc21)c1ccc(CNc2c(N3CCOCC3)c(=O)c2=O)cc1` (centres undefined), the cell count in assay [1] turned out to be 644. The inhibition in assay [1] was -3.4% (inactive); in assay [3] it was -52.7% (inactive); in assay [7] it was 12.8% (inactive); in assay [8], 27% (inactive). In addition, the inhibition of aggregation in assay [2] is 36.3% (active). In addition, the nuclei count in assay [2] turned out to be 51.3%; in assay [3] it was 108%. In addition, in assay [4], the fluorescence slope is -0.55 (inactive). Moreover, the NADPH fluorescence slope in assay [5] is -2.5e-06 (inactive). Besides, in assay [6], the slope was 0.00556 (inactive).
